Reference: PubChem BioAssay (EPA / NIEHS)
Results filed as inconclusive are left out. The source made the active and inactive calls. Rule for the calls, unless noted: active = hit-call score of the fitted dose curve at least 0.9, where 1 is the maximum; inactive = score below 0.9.

How the values were obtained:
[1] = read-out: Interleukin-8 (IL8), CXCL8 (gene 3576); experiment: BSK_3C_IL8: BioMAP Diversity Plus: 3C Assay for Interleukin-8 (IL8) Biomarker Activity (AID 2283020); settings: primary human endothelial cells (HUVEC); actives raise or lower the signal
Procedure, shortened: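 Human vascular endothelial cells (umbilical vein) in the 3C system; IL-8 level detected by ELISA at 24 h post-dose, with DMSO as baseline.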

[2] = molecular target: human Vitamin D Receptor (VDR), VDR (gene 7421) (UniProt P11473); experiment: ATG_VDR_TRANS: Attagene TRANS-FACTORIAL HepG2 Assay for human Vitamin D Receptor (VDR) (AID 2283022; active = hit-call score of the fitted dose curve at least 0.9, where 1 is the maximum)
Procedure, shortened: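 HepG2 cells were transiently transfected with GAL4-UAS reporter units and a chimeric VDR-Gal4 construct, then dosed for 24 hours. Reporter mRNA was quantified by RT-PCR, fluorescent labeling, HpaI digestion and capillary electrophoresis; gain of signal analysed vs DMSO.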

[3] = BSK_3C_SRB: Viability Assessment in the BioMAP Diversity Plus: 3C Assay (AID 2283023); settings: primary human endothelial cells (HUVEC);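 note: fitted both ways against DMSO so a hit may be signal rise or drop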
Procedure, shortened: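 Human umbilical vein endothelial cells in the 3C system, treated 24 h. Total protein measured by 0.1% sulforhodamine B staining after 10% TCA fixation, read at 560 nm; bidirectional fit versus DMSO.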

[4] = read-out: Matrix Metallopeptidase 1 (MMP1), MMP1 (gene 4312); experiment: BSK_BE3C_MMP1: BioMAP Diversity Plus: BE3C Assay for Matrix Metallopeptidase 1 (MMP1) Biomarker Activity (AID 2283024); settings: primary human bronchial epithelial cells; actives raise or lower the signal
Procedure, shortened: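 Dose cells, wait 24 h, run MMP1 ELISA; cells are human bronchial epithelial primaries. Both increases and decreases relative to DMSO counted.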

[5] = BSK_3C_Vis: BioMAP Diversity Plus: 3C Assay for Morphology Visualization (AID 2283025); settings: primary human endothelial cells (HUVEC);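 note: fitted both ways so gain or loss versus DMSO counts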;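 for AC50: light microscopy image of cell morphology used as background control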
Procedure, shortened: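 Endothelial cells from human umbilical vein were treated with test chemicals for 24 h and inspected by light microscopy for changes in cell conformation.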

[6] = read-out: Pselectin, SELP (gene 6403); experiment: BSK_4H_Pselectin: BioMAP Diversity Plus: 4H Assay for Pselectin Biomarker Activity (AID 2283026); settings: primary human endothelial cells (HUVEC); actives raise or lower the signal
Procedure, shortened: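 Human vascular endothelium from umbilical vein; P-selectin measured by ELISA at 24 h post-dose, with cytotoxicity checked by sulforhodamine B total-protein staining in parallel cultures (0.1% SRB after 10% TCA fixation, read at 560 nm).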

[7] = BSK_4H_SRB: Viability Assessment in the BioMAP Diversity Plus: 4H Assay (AID 2283027); settings: primary human endothelial cells (HUVEC);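 note: cells exposed to compound for 24 h before staining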;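 for AC50: curves fitted both ways versus DMSO so AC50 may be loss or gain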
Procedure, shortened: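 Absorbance at 560 nm of SRB-stained total protein served as the viability read-out in confluent primary human umbilical vein endothelium 24 h after chemical treatment. Curves were fitted bidirectionally against DMSO as negative control.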

[8] = BSK_BE3C_SRB: Viability Assessment in the BioMAP Diversity Plus: BE3C Assay (AID 2283028); settings: primary human bronchial epithelial cells;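 for AC50: fitted both ways so AC50 may mark signal gain or loss versus DMSO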
Procedure, shortened: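 Human bronchial epithelial primary cells in confluent culture, 24 h after chemical dosing; total protein by 0.1% SRB staining after 10% TCA fixation, read at 560 nm. Bidirectional fitting versus DMSO baseline.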

[9] = read-out: Urokinase-type plasminogen activator receptor (uPAR), PLAUR (gene 5329); experiment: BSK_4H_uPAR: BioMAP Diversity Plus: 4H Assay for Urokinase-type plasminogen activator receptor (uPAR) Biomarker Activity (AID 2283030); settings: primary human endothelial cells (HUVEC); actives raise or lower the signal
Procedure, shortened: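 Human umbilical vein endothelial cells in the 4H system, 24 h after chemical dosing. Cell-surface uPAR measured by ELISA, fitted in both directions versus DMSO; cytotoxicity checked by SRB total protein in parallel cultures.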

[10] = read-out: Vascular endothelial growth factor receptor 2 (Homo sapiens) (UniProt P35968); experiment: BSK_4H_VEGFRII: BioMAP Diversity Plus: 4H Assay for Vascular endothelial growth factor receptor 2 (VEGFR2) Biomarker Activity (AID 2283031); settings: primary human endothelial cells (HUVEC); actives raise or lower the signal;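 for AC50: cell-surface VEGFR2 protein level quantified by ELISA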
Procedure, shortened: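 Primary human umbilical vein endothelial cells (4H system), 24 h exposure; cell-surface VEGFR2 measured by ELISA. Bidirectional fitting versus DMSO; cytotoxicity checked in parallel by SRB total-protein staining.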

[11] = read-out: Human Leukocyte Antigen - DR isotype (HLADR), HLA-DRA (gene 3122); experiment: BSK_BE3C_HLADR: BioMAP Diversity Plus: BE3C Assay for Human Leukocyte Antigen - DR isotype (HLADR) Biomarker Activity (AID 2283032); settings: primary human bronchial epithelial cells; actives raise or lower the signal
Procedure, shortened: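 Signal came from an ELISA for HLA-DR in human bronchial epithelial primary cells harvested 24 h after treatment; gain- and loss-of-signal fitting used DMSO controls as reference.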

[12] = read-out: Vascular cell adhesion molecule 1 (VCAM1), VCAM1 (gene 7412); experiment: BSK_4H_VCAM1: BioMAP Diversity Plus: 4H Assay for Vascular cell adhesion molecule 1 (VCAM1) Biomarker Activity (AID 2283033); settings: primary human endothelial cells (HUVEC); actives raise or lower the signal;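 note: cell-surface VCAM-1 protein measured by ELISA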
Procedure, shortened: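 Endpoint derived from bidirectional fitting against DMSO controls of VCAM-1 ELISA signal in umbilical vein endothelial cells sampled at 24 h following treatment.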

[13] = read-out: Interferon-gamma inducible Protein 10 (IP10), CXCL10 (gene 3627); experiment: BSK_BE3C_IP10: BioMAP Diversity Plus: BE3C Assay for Interferon-gamma inducible Protein 10 (IP10) Biomarker Activity (AID 2283034); settings: primary human bronchial epithelial cells; actives raise or lower the signal
Procedure, shortened: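 Using primary human bronchial epithelial cultures, the assay captures IP-10 by ELISA one day (24 h) after exposure. Parallel SRB staining of total protein flags overt cytotoxicity. Fits run bidirectionally relative to DMSO.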

[14] = read-out: Plasminogen activator inhibitor-1 (PAI1), SERPINE1 (gene 5054); experiment: BSK_BE3C_PAI1: BioMAP Diversity Plus: BE3C Assay for Plasminogen activator inhibitor-1 (PAI1) Biomarker Activity (AID 2283037); settings: primary human bronchial epithelial cells; actives raise or lower the signal
Procedure, shortened: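 PAI-1 biomarker levels in treated human bronchial epithelial cells are determined by ELISA at 24 h. Both increases and decreases relative to DMSO are fitted.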

[15] = read-out: urokinase plasminogen activator (uPA), PLAU (gene 5328); experiment: BSK_BE3C_uPA: BioMAP Diversity Plus: BE3C Assay for urokinase plasminogen activator (uPA) Biomarker Activity (AID 2283038); settings: primary human bronchial epithelial cells; actives raise or lower the signal
Procedure, shortened: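 Primary human bronchial epithelial cells, uPA measured by ELISA 24 h after dosing. Bidirectional change relative to DMSO; cytotoxicity checked in parallel cultures by sulforhodamine B total-protein staining.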

[16] = read-out: Urokinase-type plasminogen activator receptor (uPAR), PLAUR (gene 5329); experiment: BSK_BE3C_uPAR: BioMAP Diversity Plus: BE3C Assay for Urokinase-type plasminogen activator receptor (uPAR) Biomarker Activity (AID 2283039); settings: primary human bronchial epithelial cells; actives raise or lower the signal
Procedure, shortened: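 A uPAR ELISA serves as the readout, taken 24 h after treating primary human bronchial epithelial cells. Responses in either direction are fitted against DMSO, which defines baseline activity.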

[17] = read-out: Interleukin-6 (IL6), IL6 (gene 3569); experiment: BSK_CASM3C_IL6: BioMAP Diversity Plus: CASM3C Assay for Interleukin-6 (IL6) Biomarker Activity for (AID 2283040); settings: primary human coronary artery smooth muscle cells; actives raise or lower the signal
[18] = read-out: Monokine induced gamma interferon (MIG), CXCL9 (gene 4283); experiment: BSK_BE3C_MIG: BioMAP Diversity Plus: BE3C Assay for Monokine induced gamma interferon (MIG) Biomarker Activity (AID 2283035); settings: primary human bronchial epithelial cells; actives raise or lower the signal;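 note: MIG protein measured by ELISA in BE3C cultures after 24 h of dosing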
Procedure, shortened: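 MIG level was determined by ELISA after 24 h chemical treatment of primary human bronchial epithelial cells. Values were fitted bidirectionally with DMSO as the negative control and activity baseline.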

[19] = read-out: Thrombomodulin, THBD (gene 7056); experiment: BSK_3C_Thrombomodulin: BioMAP Diversity Plus: 3C Assay for Thrombomodulin Biomarker Activity (AID 2283029); settings: primary human endothelial cells (HUVEC); actives raise or lower the signal
Procedure, shortened: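 Thrombomodulin ELISA, human primary HUVEC, 24 h post-dose; data fitted in both directions relative to DMSO.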

Measured: AC50

Sequence of human Vitamin D Receptor (VDR), VDR (gene 7421) (P11473 whole entry, looked up, the tested form may be a part): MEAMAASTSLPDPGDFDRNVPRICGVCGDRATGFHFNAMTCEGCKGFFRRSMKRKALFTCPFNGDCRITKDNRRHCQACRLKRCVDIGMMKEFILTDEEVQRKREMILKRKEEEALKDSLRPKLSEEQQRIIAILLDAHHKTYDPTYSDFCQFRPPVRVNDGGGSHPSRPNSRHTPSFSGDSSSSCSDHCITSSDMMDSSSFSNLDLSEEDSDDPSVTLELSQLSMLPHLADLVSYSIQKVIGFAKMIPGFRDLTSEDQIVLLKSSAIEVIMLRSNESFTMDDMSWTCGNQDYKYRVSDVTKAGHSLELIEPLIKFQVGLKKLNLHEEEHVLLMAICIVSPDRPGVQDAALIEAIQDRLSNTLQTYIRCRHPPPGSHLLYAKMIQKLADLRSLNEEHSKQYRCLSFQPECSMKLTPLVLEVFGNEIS

CC(C)CCCC(C)CCO (stereo unspecified)
active: [3] 33.8 µM | [5] 39.6 µM | [6] 31.2 µM | [7] 28.8 µM | [8] 7.28 µM | [11] 29.1 µM | [13] 14.4 µM | [15] 28.6 µM | [16] 24.9 µM | [17] 32.5 µM
inactive: [1] | [2] | [4] | [9] | [10] | [12] | [14]

CC(C)Nc1ccc(NC(C)C)c2c1C(=O)c1ccccc1C2=O
inactive: [2]

CCN=c1cc2oc3cc(NCC)c(C)cc3c(-c3ccccc3C(=O)OCC)c-2cc1C
inactive: [2]

C[Si](C)O[Si](C)C
inactive: [2]

OCCCc1cccnc1
inactive: [2]

CCCCCCCCCCCCCC[P+](CCCC)(CCCC)CCCC
inactive: [2]

OCC1CCCO1 (stereo unspecified)
inactive: [2]

O=c1cccc[nH]1
inactive: [2]

NC(=O)C(F)(F)C(F)(F)C(F)(F)C(F)(F)C(F)(F)C(F)(F)C(F)(F)F
not listed: [2] | [5] | [9] | [10] | [12] | [19]
inactive: all other assays above

CCn1c2ccccc2c2ccccc21
inactive: [2]

CC(C)(C)C(=O)C1C(=O)c2ccccc2C1=O
inactive: [2]

CCCCCCCC/C=C\CCCCCCCC(=O)OCC(O)CO (stereo unspecified)
inactive: [2]

CC(=O)c1ccccc1N
inactive: [2]

CCc1cc(Cc2cc(CC)c(N)c(CC)c2)cc(CC)c1N
inactive: [2]

Cc1ccc(S(=O)(=O)C(I)I)cc1
active: [1] 4.26 µM | [3] 5.27 µM | [4] 11.4 µM | [5] 1.85 µM | [6] 1.87 µM | [7] 1.98 µM | [8] 5.15 µM | [9] 2.2 µM | [10] 1.87 µM | [11] 7 µM | [13] 6.58 µM | [14] 5.39 µM | [15] 6.62 µM | [16] 6.81 µM | [17] 2.67 µM

CCCCCCCCCc1ccc(OCCO)cc1
inactive: [2]

C=C(C)C(=O)OCC(F)(F)C(F)(F)C(F)(F)C(F)F
not listed: [2] | [5] | [19]
inactive: all other assays above

CCOC(OCC)OCC
inactive: [2]

N#Cc1ccccc1O
inactive: [2]

CCC(Cc1c(I)cc(I)c(N)c1I)C(=O)O (stereo unspecified)
inactive: [2]

F[Si-2](F)(F)(F)(F)F
inactive: [2]

NC(=O)C(F)(F)C(F)(F)C(F)(F)C(F)F
not listed: [2] | [5] | [10] | [18]
inactive: all other assays above

CC(C)C(=O)OCc1ccccc1
inactive: [2]

O=C=NCc1cccc(CN=C=O)c1
not listed: [2] | [10] | [18] | [19]
inactive: all other assays above

CCCCC(CC)COC(=O)c1ccc(N(C)C)cc1 (stereo unspecified)
inactive: [2]

c1ccc(C[P+](c2ccccc2)(c2ccccc2)c2ccccc2)cc1
inactive: [2]

CC(C)(C)c1cc(CCC(=O)OCC(COC(=O)CCc2cc(C(C)(C)C)c(O)c(C(C)(C)C)c2)(COC(=O)CCc2cc(C(C)(C)C)c(O)c(C(C)(C)C)c2)COC(=O)CCc2cc(C(C)(C)C)c(O)c(C(C)(C)C)c2)cc(C(C)(C)C)c1O
inactive: [2]

CC(O)C#CC(C)O (stereo unspecified)
inactive: [2]

COCCOCCC[Si](C)(O[Si](C)(C)C)O[Si](C)(C)C
inactive: [2]

Cc1ccc(O)cn1
inactive: [2]

CC1=CCC2C(=O)OC(=O)C2C1 (stereo unspecified)
inactive: [2]
